Compound activity as filed in PubChem BioAssay.
hNpr1 antagonist: human Npr1 receptor antagonism. P16066. HEK293 hNpr1 GloSensor cGMP, ANP-stimulated luminescence. Potency, µM (highest dose often 46.3 µM), for inactives: at the top dose activity change, negative = inhibition, usual class: inhibitors. 1.6% of 76,000 active. AID 1347048; calls by dose curve; further: on the % scale 0 is the no-effect control and ±100 the full control effect; nearly all actives have a fitted effect of over 60% in size
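Compound pre-incubated 30 min at room temperature on GloSensor-loaded HEK293 cells stably carrying hNpr1 and the pGS-40F cGMP biosensor. Stimulation uses hNppA at 0.1 nM final; luminescence is taken at baseline and 20 min post-agonist.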
HEK cytotox: kills HEK 293 cells; HEK 293 viability, ATP luminescence (CellTiter-Glo), 48-72 h; Potency, µM (titrated, usually from 115 µM), for inactives: at the highest dose activity change, negative = cytotoxicity, usual class: inhibitors; 6.6% of 94,000 active; AID 1345083; further: on the % scale 0 is the no-effect control and ±100 the full control effect; nearly all actives have a fitted effect of over 60% in size
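Pintool-delivered compounds were incubated with HEK 293 cells (250 cells/well) at 37 degree Celsius for 48 or 72 hr. ATP-dependent luminescence (CellTiter-Glo) then reported remaining viable cells.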
3T3 cytotox: NIH 3T3 cell cytotoxicity | NIH 3T3 viability, CellTiter-Glo ATP luminescence, 48-72 h | Potency, µM (doses to about 96.7 µM), without a hit: at the highest dose activity change, negative = cytotoxicity, most hits filed as inhibitors | 4.3% of 94,000 active | AID 1345082; further: on the % scale 0 is the no-effect control and ±100 the full control effect; nearly all actives have a fitted effect of over 55% in size
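Luminescent ATP readout (CellTiter-Glo, 10 min RT) after 48 or 72 hr compound exposure of NIH 3T3 cells seeded at 400 cells/well in 1536-well format; quantitative HTS.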
Luciferase inh: inhibitors of firefly (Photinus pyralis) luciferase; 2.5% of 76,000 active; AID 1347043; purified P. pyralis luciferase, luminescence, biochemical; Potency, µM (highest dose often 115 µM), actives largely listed as inhibitors; further: on the % scale 0 is the no-effect control and ±100 the full control effect; nearly all actives have a fitted effect of over 65% in size
Target sequence (P08659 whole entry, looked up): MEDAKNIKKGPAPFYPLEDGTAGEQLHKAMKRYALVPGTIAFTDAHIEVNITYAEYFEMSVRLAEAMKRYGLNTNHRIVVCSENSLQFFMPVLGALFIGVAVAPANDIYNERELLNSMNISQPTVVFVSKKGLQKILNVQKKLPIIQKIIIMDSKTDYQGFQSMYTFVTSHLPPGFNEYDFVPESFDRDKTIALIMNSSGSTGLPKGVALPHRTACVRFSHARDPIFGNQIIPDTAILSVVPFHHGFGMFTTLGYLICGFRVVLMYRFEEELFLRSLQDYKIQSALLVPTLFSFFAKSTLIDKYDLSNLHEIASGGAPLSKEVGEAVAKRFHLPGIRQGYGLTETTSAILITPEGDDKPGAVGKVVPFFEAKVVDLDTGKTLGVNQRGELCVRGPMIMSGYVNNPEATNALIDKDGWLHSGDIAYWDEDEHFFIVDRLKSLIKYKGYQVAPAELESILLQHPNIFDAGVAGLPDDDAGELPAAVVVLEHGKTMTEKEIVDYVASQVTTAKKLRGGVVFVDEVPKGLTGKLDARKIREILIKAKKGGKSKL
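Purified P. pyralis luciferase (10nM final) in 50mM Tris acetate pH 7.5, 10mM Mg acetate, 0.01% Tween-20, 0.05% BSA with 10uM D-luciferin and 10uM ATP. Compounds titrated qHTS. Luminescence imaged on CCD.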
Npr1 antag conf: confirmation of human Npr1 natriuretic peptide receptor antagonists | shares compounds with hNpr1 antagonist | 76% of 1,400 active | HEK293 hNpr1 cGMP GloSensor luminescence, ANP-stimulated | Potency, µM (top dose mostly 57.6 µM), without a hit: top-dose activity change, negative = inhibition, actives largely listed as inhibitors | AID 1347044; calls by dose curve; further: nearly all actives have a fitted effect of over 70% in size
NPR2 antag: hNpr2 antagonism, selectivity versus Npr1; Potency, µM (series often up to 57.6 µM), for inactives: at the highest dose activity change, negative = inhibition, hits mostly inhibitors; 67% of 1,400 active; shares compounds with hNpr1 antagonist; HEK293 hNpr2 GloSensor cGMP luminescence, CNP-stimulated; AID 1347046; calls by dose curve; further: nearly all actives have a fitted effect of over 70% in size
FLuc counter: counter-screen for Npr1 antagonists: firefly luciferase inhibitors | purified FLuc enzyme, luminescence, Km substrate | shares compounds with hNpr1 antagonist | 0.7% of 1,400 active | AID 1347047 | Potency, µM (doses to about 57.6 µM), for the others: at the top dose activity change, negative = inhibition, hits mostly inhibitors; further: 0% is about no effect
GloSensor cGMP: control cell line activity, Npr1 antagonist counter-screen; HEK293 GloSensor cGMP, SNP-stimulated, luminescence; Potency, µM (series often up to 57.6 µM), without a hit: at the highest dose activity change, negative = inhibition, most hits filed as inhibitors; AID 1347051; shares compounds with hNpr1 antagonist; 69% of 1,400 active; calls by dose curve; further: on the % scale 0 is the no-effect control and ±100 the full control effect; nearly all actives have a fitted effect of over 70% in size
An asterisk follows results filed as active; i = inactive; ? = inconclusive; . = no result given; [ ] = dose if it differs, or a comment. An excerpt weighted towards active compounds, which were near 11% of everything screened. Unless noted, the call rests on the fitted dose curve; in most records, active means well fitted curve in the direction sought with a large enough effect; inconclusive means small, poorly fitted or top-dose-only effect, or another doubt; inactive means no such curve, though single readings can be large; an effect the other way counts as inactive or inconclusive. Potency means the concentration at half of the fitted maximal effect.

SMILES	hNpr1 antagonist	HEK cytotox	3T3 cytotox	Luciferase inh	Npr1 antag conf	NPR2 antag	FLuc counter	GloSensor cGMP
CCc1nc(NCCc2cc(OC)cc(OC)c2)c2cnn(C)c2n1	2%	?	?	i	.	.	.	.
O=C(NCc1ccccc1)C1CCN(Cc2ccccc2-c2cccnc2)CC1	.	-2%	-17%	.	.	.	.	.
COc1ccc(Cn2c(=O)c(C(=O)N3CCN(C(=O)c4ccccc4)CC3)nc3cccnc32)cc1	.	-4%	-26%	.	.	.	.	.
CCc1noc(CC2CCOC3(CCN(S(=O)(=O)c4cccc(OC)c4)CC3)C2)n1 (stereo not given)	16µM*	?	?	i	22µM*	22µM*	-1%	19µM*
CC(C)c1ccc(CNC(=O)C2CCN(c3cc(C(F)(F)F)ncn3)CC2)cc1	13µM*	?	?	i	24µM*	22µM*	3%	22µM*
COc1ccc(C(=O)Nc2ccc(-c3noc([C@@H]4CCCN4Cc4ccc(F)cc4)n3)cn2)cc1	11µM*	?	?	i	14µM*	17µM*	-22%	12µM*
COc1ccc(CC(=O)NC2CCN(c3cc(-c4ccc(F)cc4)[nH]n3)CC2)cc1OC	11µM*	?	?	i	22µM*	19µM*	-1%	22µM*
COc1cccc(CN2CCOC3(CCN(Cc4ccc(C#N)cc4)CC3)C2=O)c1	?	?	?	i	35µM*	40µM*	2%[86.2 µM]	35µM*
Cc1ccc([S+](=O)([O-])N2CCCC(C(=O)N3CCC(c4nc5ccncc5[nH]4)C3)C2)cc1 (stereo not given)	.	0%	-19%	.	.	.	.	.
Cc1ccccc1-c1cnc2[nH]cc(CC(=O)Nc3cccnc3)c2c1	16µM*	?	?	i	25µM*	31µM*	-3%[86.2 µM]	22µM*
CCN1c2cc(C(=O)Nc3cccc(F)c3)ccc2C(=O)N2CCCCC21 (stereo not given)	0%	?	?	?	.	.	.	.
CNC(=O)c1ccc2nnc(-c3cccc([S+](C)(=O)[O-])c3)n2c1	.	-9%[172 µM]	-19%[138 µM]	.	.	.	.	.
O=C(NCc1ccc(F)cc1F)C1CCN(C(=O)c2ncn3c2COC(c2ccc(F)cc2)C3)CC1 (stereo not given)	-12%	-9%	-17%	?	.	.	.	.
Cc1cccc(-n2nc(C)c(CCC(=O)NC3CC3)c2Oc2ccc(F)cc2F)c1	-4%	?	?	i	.	.	.	.
CNC(=O)c1cc(C)nc2onc(C3CCN(C(=O)COC)C3)c12 (stereo not given)	.	4%[172 µM]	0%[138 µM]	.	.	.	.	.
O=C(NCc1ccccn1)c1nc2sccn2c1-c1ccc(F)cc1	.	-22%	?	.	.	.	.	.
O=C1N(c2ccccc2)c2ccccc2C12CCN([S+](=O)([O-])c1cccs1)C2 (stereo not given)	.	?	-27%	.	.	.	.	.
O=C(NCc1cccc(F)c1)c1csc(N2CCN(c3ccc(Cl)cc3)CC2)n1	13µM*	?	-19%	i	24µM*	24µM*	0%	22µM*
Cc1nc(N2CCC(NC(=O)c3ccc4ccccc4n3)CC2)cc(C(F)(F)F)n1	10µM*	45µM*	?	i	14µM*	14µM*	1%	12µM*
COc1ccc(CN2C=C(C(=O)OCc3nc(-c4ccc(F)cc4)no3)C(C)=NS2(=O)=O)cc1	?	?	?	i	.	.	.	.
O=C(c1[nH]nc2c1CCc1ccccc1-2)N1CCC(c2noc(-c3cccnc3)n2)C1 (stereo not given)	13µM*	35µM*	?	i	22µM*	24µM*	-3%	22µM*
Cc1ncccc1-c1nc2cc(C(=O)N3CCOCC3)ccc2o1	.	-10%[172 µM]	?	.	.	.	.	.
COCC1CN(Cc2ccccc2F)CC12CCNCC2 (stereo not given)	0%	-13%	-16%	i	.	.	.	.
O=C(CCc1ccccc1)N1CC(Oc2ccc(-c3noc(C4CC4)n3)cc2)C1	14µM*	28µM*	?	i	15µM*	17µM*	2%	15µM*
Cc1cc(C(=O)N2CCC3(CC2)CC(N(Cc2ccc(F)cc2)C2CC2)CCO3)n(C)n1 (stereo not given)	?	?	?	i	27µM*	?	0%	27µM*
SMILES	hNpr1 antagonist	HEK cytotox	3T3 cytotox	Luciferase inh	Npr1 antag conf	NPR2 antag	FLuc counter	GloSensor cGMP
CC1=C[C@@H](CNC(=O)C2CC2)[C@H](C(C)C)C[C@H]1Cc1nc2ccccc2n1C	25µM*	45µM*	100µM*	i	31µM*	35µM*	3%[86.2 µM]	25µM*
COc1ccc(C2(C(=O)N3CCC(Cc4nc(-c5ccccc5)no4)CC3)CC2)cc1	7.9µM*	?	?	i	7.7µM*	9.7µM*	0%	9.7µM*
C[C@@H]1CN(c2cc(C3CC3)ncn2)C[C@@]1(O)C1CCC1	3%	?	-22%	i	.	.	.	.
COc1cccc(-c2c(C(=O)NCc3cccnc3)nc3sccn23)c1	.	-6%	-9%	.	.	.	.	.
Cc1cc(=O)n(CC(=O)Nc2cccc(C(F)(F)F)c2)c(N2CCC(C)CC2)n1	10µM*	35µM*	22µM*	i	12µM*	14µM*	4%	11µM*
CN(Cc1cnn(C)c1)Cc1ccccc1OCC(O)CN1CCCCC1 (stereo not given)	-1%	-30%	-26%	i	.	.	.	.
COc1cccc(CC(=O)N2CCCN(c3cc(-c4ccc(Br)cc4)[nH]n3)CC2)c1	11µM*	45µM*	35µM*	i	24µM*	24µM*	-1%	22µM*
COc1ccc(OC)c(NC(=O)Cn2c(N3CCC(C)CC3)nc(C)cc2=O)c1	13µM*	?	?	i	22µM*	22µM*	4%	24µM*
